Over roughly 33,000 sequences, “e-score” has its median near -0.05; the highest 2% begin near 0.38. Only a selection was taken, and the highest values are over-represented in it overall.

In the assay the target is T1, SIX1-Q177R homeodomain (human, UniProt Q15475 108-198, Q177R).
T1 sequence: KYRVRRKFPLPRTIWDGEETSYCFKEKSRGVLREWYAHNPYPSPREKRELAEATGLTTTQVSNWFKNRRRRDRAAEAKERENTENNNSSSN
The assay can be described thus: universal protein binding microarray; Universal all-10-mer PBM (8x60K, AMADID 030236), 300 nM GST-tagged protein, Alexa Fluor 488 anti-GST; buffer, salt, pH and temperature not stated (as in Berger); high values mean tight binding. To be noted: protein: ivt; tags: N-terminal GST; dsDNA, one strand shown. Put shortly: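 Homeodomains carrying a GST tag were produced by in vitro transcription/translation, then quantified by anti-GST western blot against a recombinant GST standard curve. Duplicate applications at 300 nM final concentration were made to universal 'all 10-mer' protein binding microarrays in 8×60K format. The Universal PBM Analysis Suite was used to express binding as 8-mer E-scores.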
As to CAGAAGGG, the binding signal is 0.157 ± 0.0162 E-score. In the case of CACCGAAG it was 0.283 ± 0.0113 E-score; in that of ACACCACC, 0.4809 ± 0.000976 E-score. In the case of GGTGTTAA it was 0.475 ± 0.00681 E-score. The figure for CCCCGAAA is 0.168 ± 0.0462 E-score; for CACGGGTC it is 0.253 ± 0.0022 E-score.

GTTGTGTA: the binding signal stood at 0.255 ± 0.0169 E-score. In the case of CGTATACG it was 0.153 ± 0.0218 E-score; in that of TGTCGACA, 0.25 ± 0.0489 E-score; in that of AATAAACA, 0.218 ± 0.0334 E-score. The figure for AATTACAC is 0.433 ± 0.0394 E-score; for AAGGGAGT it is 0.181 ± 0.0594 E-score; for CTGTGACA it is 0.21 ± 0.00229 E-score.

In the case of GTCGAAAC, the binding signal is 0.182 ± 0.0154 E-score.

Consider GACACTAC, for which the binding signal was 0.434 ± 0.00877 E-score. In the case of GCTTAACA it was 0.171 ± 0.0194 E-score; in that of GCCTACGC, 0.167 ± 0.0292 E-score. AATGACTC: the binding signal worked out at 0.245 ± 0.00746 E-score.

Regarding ACGCCGCC, the binding signal was determined as 0.153 ± 0.0249 E-score. Turning to ACACTCAA, the binding signal is 0.39 ± 0.0152 E-score. Turning to TACTAACA, the binding signal worked out at 0.185 ± 0.0552 E-score. AGAGTCAT: the binding signal stood at 0.1867 ± 0.000552 E-score. The figure for ACACCTGT is 0.46033 ± 0.000212 E-score. In the case of ACACTCAC it was 0.39 ± 0.00873 E-score; in that of ACTCCTCC, 0.213 ± 0.0626 E-score; in that of AGGGTATG, 0.226 ± 0.0255 E-score. Turning to CACGAGTA, the binding signal stood at 0.167 ± 0.0394 E-score. The figure for AAGGACAC is 0.40482 ± 0.000361 E-score. With GCACTATA, the binding signal was found to be 0.191 ± 0.0272 E-score. The figure for AGGTGTGG is 0.371 ± 0.0242 E-score. The figure for CCGACCGG is 0.172 ± 0.0141 E-score.

As for ACTGCCCG, the binding signal was found to be 0.219 ± 0.00643 E-score. The figure for ATACCGTG is 0.301 ± 0.0379 E-score. The figure for CAGGACAC is 0.423 ± 0.02 E-score; for ACTCCGGC it is 0.233 ± 0.0256 E-score. In the case of CTTACACC it was 0.478 ± 0.00815 E-score. As for ACGCCGGG, the binding signal amounted to 0.16 ± 0.00711 E-score.

As to ACCCTACC, the binding signal was found to be 0.193 ± 0.0205 E-score. As to ATAATACA, the binding signal is 0.166 ± 0.023 E-score. The figure for CGAACACC is 0.4736 ± 0.00203 E-score; for GGCTACAC it is 0.4245 ± 0.0031 E-score. On to CAATGGTG, for which the binding signal stood at 0.299 E-score.

For GGTCCGTA, the binding signal stood at 0.189 ± 0.0444 E-score. In the case of CCCGGGTC it was 0.335 ± 0.0417 E-score; in that of CACTGGAA, 0.152 ± 0.024 E-score. The figure for CCCTGACG is 0.152 ± 0.00643 E-score; for CTGCCCGC it is 0.163 ± 0.0123 E-score. The figure for CCTATCAC is 0.173 ± 0.0477 E-score.

In the case of TCGTGACA, the binding signal was 0.329 ± 0.0128 E-score.

GTTACACA: the binding signal is 0.267 ± 0.0166 E-score.

Regarding ACACCGCA, the binding signal was 0.4797 ± 0.00463 E-score. The figure for CAGGGTGG is 0.161 ± 0.0171 E-score. With CACCCAAA, the binding signal came to 0.255 ± 0.0189 E-score. As for CCGTGTTA, the binding signal was determined as 0.4236 ± 0.00253 E-score. In the case of ACACTAGG it was 0.381 ± 0.0153 E-score. Take AACACTGT: the binding signal was determined as 0.3445 ± 0.00205 E-score. The figure for CACAGGTG is 0.307 ± 0.0159 E-score; for CTTTGACA it is 0.219 ± 0.022 E-score. As to AAGGTATC, the binding signal turned out to be 0.251 ± 0.0701 E-score. As to AGCCCGGG, the binding signal was 0.157 ± 0.00865 E-score. In the case of CACCCCGG it was 0.338 ± 0.0167 E-score; in that of ACACTGCG, 0.383 ± 0.00512 E-score; in that of CGACCCCC, 0.256 ± 0.0448 E-score.

With CCGTACCC, the binding signal is 0.1577 ± 0.00155 E-score. The figure for GGGTAAAC is 0.193 ± 0.00601 E-score; for ACCCGACT it is 0.207 ± 0.0388 E-score.

Regarding CGGCACCG, the binding signal came out at 0.239 ± 0.0344 E-score. Regarding CGAAAACA, the binding signal worked out at 0.186 ± 0.0616 E-score.

For the sequence CTCGATCC, the binding signal came out at 0.201 ± 0.00608 E-score. In the case of GTGTGGTA it was 0.265 ± 0.00181 E-score; in that of CACCGTGC, 0.3272 ± 0.00251 E-score. The figure for ACACGTGG is 0.32 ± 0.00325 E-score; for CACCATAC it is 0.3492 ± 0.0017 E-score; for ACCCACAG it is 0.217 ± 0.00978 E-score. In the case of CACTTCAA it was 0.265 ± 0.016 E-score.

As to CACCAAGC, the binding signal was determined as 0.26 ± 0.0355 E-score. In the case of ATCTGACA it was 0.275 ± 0.0351 E-score. In the case of CCCGACCA it was 0.204 ± 0.0179 E-score; in that of CACGCGGG, 0.241 ± 0.00761 E-score; in that of AGGACCCC, 0.205 ± 0.0283 E-score. In the case of GGTATCTA it was 0.216 ± 0.0361 E-score. For ACCGGGGG, the binding signal is 0.238 ± 0.00986 E-score.

With CACACCTG, the binding signal was determined as 0.389 ± 0.0159 E-score. For the sequence GCACCCCC, the binding signal came out at 0.311 ± 0.046 E-score. In the case of CCCGAGTC it was 0.171 ± 0.0123 E-score. In the case of CCTGTGTC it was 0.229 ± 0.0614 E-score.

Values taken from PMC10668032, “Altered binding affinity of SIX1-Q177R correlates with enhanced WNT5A and WNT pathway effector expression in Wilms tumor”.
